Measured values reported in ChEMBL document CHEMBL3988442, “University of Dundee, Small-Polar-MMV Screening Library” (2021).

Each compound was assayed against AMP-activated protein kinase, AMPK (Homo sapiens) (UniProt P54646+O43741+P54619+Q9UGJ0+Q9Y478+Q13131+Q9UGI9) (assay: AMP-dependent Kinase enzyme assay. An in vitro enzyme assay that detects ADP turnover that is directly proportional to AMPK activity. This uses naive AMPK that is activated during the assay with MK-8722). Settings: 30 µM.
Format: functional
Set-up: scale not given: direction of the effect not stated beside the values

Compound | Percent Effect [%]
CCn1cc(NC(=O)NCCN2CCCc3ccccc32)cn1 | 7.2
COCCN1C[C@@H](C(=O)O)[C@H](c2ccccc2C)C1 | -1.51
COc1ncccc1-c1cc(C(=O)NC2CC2)ccn1 | -1.79
O=C(CNc1ccc(OCC2CCOCC2)cc1)NCc1ccco1 | 0.773
CC(C)(C)CN(CCO)C(=O)Nc1cccc(N2CCNC2=O)c1 | 2.19
CCC(C(=O)NC1(COC)CCCC1)n1cccn1 (stereo unspecified) | -12
O=C(NC1CC1)c1cnc2n1CCCC2 | -4.04
CC(=O)N1CCC(Cc2ccc(-c3ccnn3C)nc2)CC1 | -2.26
COC(=O)CNC(=O)c1ccn(-c2ccc(Cl)c(Cl)c2)n1 | 13.8
CN(C)Cc1nc(C(=O)N2CCCC(COc3ccc(F)cc3)C2)cs1 (stereo unspecified) | 8.59
O=C(NCc1nnnn1-c1ccccc1)c1ccc(C2CCCO2)s1 (stereo unspecified) | 1.57
CC(C)C1CCCN1C(=O)Nc1ccc(=O)n(C)c1 (stereo unspecified) | 56.6
CSc1ccc(NC(=O)Cn2cc(N)cn2)cc1 | -79.3
Cc1cc(CNS(C)(=O)=O)ccc1N(C)C | 1.62
CC(C)[C@@H]1CN(C(=O)CCc2ccc(F)cc2)C[C@H]1C(=O)O | -1.24
NC(=O)c1cc2c(nc1CC1CCCCO1)CCC2 (stereo unspecified) | -4.87
CCN(Cc1ccc2c(c1)OCO2)c1ncc(S(N)(=O)=O)s1 | 1.52
Cc1cc(Oc2ccc(NC(=O)C3CC3)cc2)cc(C2CCNCC2)n1 | -9.8
NC1CCc2nc(-c3cccnc3)nc(Nc3ccc(F)cc3)c2C1 (stereo unspecified) | 27.2
Cc1n[nH]c(C)c1NC(=O)NCc1ccccn1 | -10.3
O=C1NCCN(Cc2cccnc2)C1CC(=O)N1CCc2n[nH]cc2C1 (stereo unspecified) | -26.7
